Laboratory results: PubChem BioAssay AID1159580 (chemical genetic matrix, 2015)
Among all 5,500 compounds or so, about 2,000 (36%) were called active. Roughly 18% stayed inconclusive and do not appear here. Cut-off read from the data, not from the text of the source: active = normalized growth mostly below about 0.91 (no sharp cut-off); inconclusive = no clear call, values can overlap the other calls; inactive = mostly above about 0.92. The list shows a part of the results.

Assay: chemical genetic growth profiling, strain panel (AID 1159580);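 note: tested at 20 µM; growth read once vehicle control cultures reached saturation at 30 °C; 1 = growth at the plate median or of vehicle wells; lower values mean less growth of the strain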
Details: growth OD

Measured: normalized growth

c1ccc2c(c1)CCCC2C1=NCCN1 (stereo not given)
inactive: S. cerevisiae deletion strains, locus YKL009W, strain mrt4, hits give low values 0.995 | S. cerevisiae deletion strains, locus YKL068W, hits give low values 1 | S. cerevisiae deletion strains, locus YKL085W, strain MDH1 (second series), hits give low values 1.01 | S. cerevisiae deletion strains, locus YKL085W, strain MDH1, hits give low values 1.01 | S. cerevisiae deletion strains, locus YKL160W, strain elf1, hits give low values 1.03 | S. cerevisiae deletion strains, locus YKL190W, strain CNB1, hits give low values 1.01 | S. cerevisiae deletion strains, locus YKR001C, strain vps1, hits give low values 0.986 | S. cerevisiae deletion strains, locus YKR026C, strain gcn3, hits give low values 1.02 | S. cerevisiae deletion strains, locus YKR091W, strain srl3, hits give low values 1.03 | S. cerevisiae deletion strains, locus YLL001W, strain dnm1, hits give low values 1.03 | S. cerevisiae deletion strains, locus YLL026W, hits give low values 1.03 | S. cerevisiae deletion strains, locus YLL041C, strain sdh2, hits give low values 1.04 | S. cerevisiae deletion strains, locus YLR027C, strain aat2, hits give low values 1.02 | S. cerevisiae deletion strains, locus YLR039C, strain RIC1, hits give low values 1.03 | S. cerevisiae deletion strains, locus YLR058C, strain SHM2, hits give low values 1.01 | S. cerevisiae deletion strains, locus YLR102C, strain apc9, hits give low values 1 | S. cerevisiae deletion strains, locus YLR113W, strain HOG1, hits give low values 0.982 | S. cerevisiae deletion strains, locus YLR221C, strain rsa3, hits give low values 1.04 | S. cerevisiae deletion strains, locus YLR258W, strain gsy2, hits give low values 1.02 | S. cerevisiae deletion strains, locus YLR262C, strain YPT6 (second series), hits give low values 1.04 | S. cerevisiae deletion strains, locus YLR262C, strain YPT6, hits give low values 1.04 | S. cerevisiae deletion strains, locus YLR268W, strain sec22, hits give low values 1.03 | S. cerevisiae deletion strains, locus YLR320W, strain mms22, hits give low values 1.03 | S. cerevisiae deletion strains, locus YLR330W, strain CHS5, hits give low values 1.01 | S. cerevisiae deletion strains, locus YLR342W, strain FKS1 (second series), hits give low values 1.03 | S. cerevisiae deletion strains, locus YLR342W, strain FKS1, hits give low values 1.02 | S. cerevisiae deletion strains, locus YLR357W, strain rsc2, hits give low values 1.04 | S. cerevisiae deletion strains, locus YLR370C, strain arc18, hits give low values 1.02 | S. cerevisiae deletion strains, locus YLR371W, strain rom2, hits give low values 1.01 | S. cerevisiae deletion strains, locus YLR384C, strain iki3, hits give low values 1.03 | S. cerevisiae deletion strains, locus YLR418C, strain cdc73, hits give low values 0.98 | S. cerevisiae deletion strains, locus YML016C, strain PPZ1, hits give low values 1.01 | S. cerevisiae deletion strains, locus YML032C, strain rad52, hits give low values 1 | S. cerevisiae deletion strains, locus YML120C, strain ndi1, hits give low values 1.01 | S. cerevisiae deletion strains, locus YML124C, strain tub3, hits give low values 0.986 | S. cerevisiae deletion strains, locus YMR058W, strain fet3, hits give low values 1.02 | S. cerevisiae deletion strains, locus YMR078C, strain ctf18, hits give low values 0.997 | S. cerevisiae deletion strains, locus YMR125W, strain sto1, hits give low values 1.03 | S. cerevisiae deletion strains, locus YMR129W, hits give low values 1.02 | S. cerevisiae deletion strains, locus YMR205C, strain PFK2, hits give low values 1.05 | S. cerevisiae deletion strains, locus YMR223W, strain ubp8, hits give low values 0.985 | S. cerevisiae deletion strains, locus YMR231W, strain pep5, hits give low values 1.02 | S. cerevisiae deletion strains, locus YMR263W, strain SAP30, hits give low values 1.01 | S. cerevisiae deletion strains, locus YMR307W, strain GAS1, hits give low values 1 | S. cerevisiae deletion strains, locus YNL067W, strain RPL9B, hits give low values 1 | S. cerevisiae deletion strains, locus YNL071W, strain lat1, hits give low values 1.03 | S. cerevisiae deletion strains, locus YNL128W, strain TEP1, hits give low values 1.02 | S. cerevisiae deletion strains, locus YNL153C, strain GIM3, hits give low values 1.06 | S. cerevisiae deletion strains, locus YNL175C, strain NOP13, hits give low values 0.995 | S. cerevisiae deletion strains, locus YNL183C, strain NPR1, hits give low values 0.953 | S. cerevisiae deletion strains, locus YNL197C, strain WHI3, hits give low values 1 | S. cerevisiae deletion strains, locus YNL209W, strain ssb2, hits give low values 1.02 | S. cerevisiae deletion strains, locus YNL224C, strain SQS1, hits give low values 1 | S. cerevisiae deletion strains, locus YNL233W, strain BNI4, hits give low values 1.01 | S. cerevisiae deletion strains, locus YNL248C, strain rpa49, hits give low values 1.02 | S. cerevisiae deletion strains, locus YNL250W, strain rad50, hits give low values 0.998 | S. cerevisiae deletion strains, locus YNL271C, strain bni1, hits give low values 0.998 | S. cerevisiae deletion strains, locus YNL298W, strain CLA4, hits give low values 1.02 | S. cerevisiae deletion strains, locus YNL307C, strain MCK1, hits give low values 0.995 | S. cerevisiae deletion strains, locus YNL322C, strain KRE1 (second series), hits give low values 1.03 | S. cerevisiae deletion strains, locus YNL322C, strain KRE1, hits give low values 1.01 | S. cerevisiae deletion strains, locus YNR049C, strain mso1, hits give low values 1.02 | S. cerevisiae deletion strains, locus YNR052C, strain pop2, hits give low values 1.01 | S. cerevisiae deletion strains, locus YOL006C, strain TOP1, hits give low values 0.988 | S. cerevisiae deletion strains, locus YOL012C, strain htz1 0.923 | S. cerevisiae deletion strains, locus YOL147C, strain pex11, hits give low values 0.989 | S. cerevisiae deletion strains, locus YOR001W, strain rrp6, hits give low values 1.02 | S. cerevisiae deletion strains, locus YOR061W, strain CKA2, hits give low values 1.01 | S. cerevisiae deletion strains, locus YOR069W, strain VPS5, hits give low values 1.01 | S. cerevisiae deletion strains, locus YOR070C, strain gyp1, hits give low values 1.02 | S. cerevisiae deletion strains, locus YOR080W, strain dia2, hits give low values 1.04 | S. cerevisiae deletion strains, locus YOR083W, strain WHI5 (second series), hits give low values 1.02 | S. cerevisiae deletion strains, locus YOR083W, strain WHI5, hits give low values 1.03 | S. cerevisiae deletion strains, locus YOR106W, strain vam3, hits give low values 1.03 | S. cerevisiae deletion strains, locus YOR136W, strain idh2, hits give low values 0.994 | S. cerevisiae deletion strains, locus YOR144C, strain elg1, hits give low values 0.993 | S. cerevisiae deletion strains, locus YOR184W, strain ser1, hits give low values 0.99 | S. cerevisiae deletion strains, locus YOR231W, strain MKK1, hits give low values 0.978 | S. cerevisiae deletion strains, locus YOR265W, strain rbl2, hits give low values 1.02 | S. cerevisiae deletion strains, locus YOR270C, strain vph1, hits give low values 1.07 | S. cerevisiae deletion strains, locus YOR290C, strain snf2, hits give low values 1.04 | S. cerevisiae deletion strains, locus YOR316C, strain cot1, hits give low values 1 | S. cerevisiae deletion strains, locus YPL051W, strain arl3, hits give low values 1.03 | S. cerevisiae deletion strains, locus YPL055C, strain LGE1, hits give low values 0.995 | S. cerevisiae deletion strains, locus YPL078C, strain atp4, hits give low values 1.01 | S. cerevisiae deletion strains, locus YPL106C, strain sse1, hits give low values 1.06 | S. cerevisiae deletion strains, locus YPL240C, strain hsp82, hits give low values 1.01 | S. cerevisiae deletion strains, locus YPL241C, strain CIN2, hits give low values 1.01 | S. cerevisiae deletion strains, locus YPL256C, strain CLN2, hits give low values 0.959 | S. cerevisiae deletion strains, locus YPR119W, strain clb2, hits give low values 1.01 | S. cerevisiae deletion strains, locus YPR141C, strain kar3, hits give low values 0.981 | S. cerevisiae deletion strains, locus YPR163C, strain tif3, hits give low values 1 | S. cerevisiae deletion strains, locus YPR167C, strain met16, hits give low values 1 | S. cerevisiae deletion strains, strain wtn01, hits give low values 0.996 | S. cerevisiae strains, strain wild type, hits give low values 1.02
